PubChem BioAssay AID492998 (Southern Research Specialized Biocontainment Screening …, 2010)
Hit rate of the full screen: of about 2,300 compounds, about 550 (24%) were called active. How the calls were made is not given here. A selection follows. A call without a number means that no potency is given here. Potency and affinity values are given separately.

experiment: Vero E6 cell cytotoxicity, dose response, cytotoxicity control for non-replicating M. tuberculosis project, secondary assay (AID 492998); conditions: series mostly up to 20 µM

Structure (SMILES) | outcome
Cc1cc(NC(=O)c2cc([N+](=O)[O-])cc([N+](=O)[O-])c2)no1 | inactive
CC(NC(=O)COc1ccc(-c2ccccc2)cc1)C1CCCO1 (configuration not stated) | inactive
COc1ccc(C(=O)NNC2=C(C(=O)C(F)(F)F)CCC2)cc1 | inactive
CCCCNC(=O)COC(=O)c1cc(F)c(F)cc1Cl | inactive
COc1cc(CNC2CCCC2)cc(Cl)c1OCc1ccc(F)cc1 | inactive
Clc1ccc(OCCCNCc2ccccc2)c2ccccc12 | inactive
O=C(Cc1c(F)cccc1Cl)Nc1ncc([N+](=O)[O-])s1 | inactive
Cc1nc(C)c(/C(O)=C/c2nc3ccccc3oc2=O)s1 | inactive
Cc1cccc2c(CC(=O)O)noc12 | inactive
CC(C)(C)c1cc(CN2CCC(O)CC2)cc(C(C)(C)C)c1O | inactive
Cc1ccnc(-n2sc3ccccc3c2=O)n1 | inactive
Cc1ccc(-n2sc3ccccc3c2=O)cc1 | inactive
Cn1c(=O)c(Oc2ccc(F)cc2)c(O)c2ccccc21 | inactive
CSC1=N/C(=C\c2ccc3c(c2)OCO3)C(=O)S1 | inactive
O=C(COC(=O)c1ccc(Br)o1)NCCCc1ccccc1 | inactive
O=C(NC1CCCC1)c1cc(-c2cccs2)on1 | inactive
Cc1ccsc1C(=O)OCC(=O)Nc1nnc(-c2ccccc2)o1 | inactive
Cc1ccc(NC(=O)CCSc2nnc(-c3ccco3)o2)cc1 | inactive
O=C(Nc1nnc(C2=COCCO2)o1)c1ccc(Cc2ccccc2)cc1 | inactive
Cc1ccccc1C(=O)Nc1nnc(-c2ccco2)o1 | inactive
O=C(Nc1ccc(Cl)cc1)C1CCCC1 | inactive
O=C(O)c1ccc(-n2nc(C(F)(F)F)c3c2CCCC3)cc1 | inactive
Brc1c(-c2ccc3c(c2)OCO3)nc2ncccn12 | inactive
COc1ccc(CC(=O)OCC(=O)Nc2ccc(Br)cc2)cc1 | inactive
CN1CCN(/N=C/c2ccc(-c3ccc([N+](=O)[O-])cc3Cl)o2)CC1 | inactive
O=C(Nc1ccc2c(c1)CCC2)c1ccc(Br)o1 | inactive

Structure (SMILES) | outcome
COC(=O)COc1cccc(NC(=O)c2cccc(C)c2)c1 | inactive
CCCCN(C)C(=O)c1cc2cc3ccc(OC)cc3nc2s1 | inactive
O=C(Nc1cccc([N+](=O)[O-])c1)C1COc2ccccc2O1 (configuration not stated) | inactive
O=C(N/N=C/c1ccc(OC(=O)c2ccco2)cc1)c1ccccn1 | inactive
Cc1ccc(OC(=O)CCS(=O)(=O)c2ccc(C)cc2)cc1 | inactive
CC1=NN(C(=O)c2ccc(Br)cc2)C(O)(c2ccccc2)C1 (configuration not stated) | inactive
CC1(c2nnc(-c3ccc(F)cc3)o2)CC(c2cccc(Cl)c2)=NO1 (configuration not stated) | inactive
COc1cccc(COC(=O)CCNC(=O)c2ccc(Br)cc2)c1OC | inactive
CCOc1cc(-c2sc(Nc3cc(C)ccc3OC)n[n+]2-c2ccccc2)ccc1OC | inactive
CN1CCN(c2cc3c(cc2F)c(=O)c(C(=O)O)cn3CCF)CC1 | inactive
Cc1ccccc1C(=O)NN1CC(C(=O)OCc2ccc(Cl)c(Cl)c2)CC1=O (configuration not stated) | inactive
C/C(=N\NC(=O)c1ccco1)c1cc(Cl)sc1Cl | inactive
COc1ccc(OCCOC(=O)c2cccs2)cc1 | inactive
CCCOC(=O)c1ccc(OC(=O)c2ccco2)cc1 | inactive
COc1ccc(NC(=O)C(=O)NNC(=O)C(C)Oc2ccc(Cl)cc2Cl)cc1 (configuration not stated) | inactive
CCc1ccc(OCCCC(=O)NCc2ccco2)cc1 | inactive
O=C(COc1ccc([N+](=O)[O-])cc1)NNC(=O)c1cccs1 | inactive
COc1ccc(OCCC(=O)OCC(=O)Nc2ccc(Br)cc2)cc1 | inactive
CC(C(=O)OCC(=O)c1ccccc1)N1C(=O)C2C3CCC(C3)C2C1=O (configuration not stated) | inactive
COc1cccc(C(=O)OCC(=O)c2ccc(Br)s2)c1OC | inactive
COc1ccccc1C1=Nn2c(nnc2C2CCCCC2)SC1 | inactive
c1nc2n(n1)C1=C(CCCC1)C1(CCCCC1)N2 | inactive
O=C(Nc1ccc(Cl)cc1Cl)c1cccc(N2C(=O)C=CC2=O)c1 | inactive
O=c1c2cc(Cl)ccc2oc2nc3n(c(=O)c12)CCCS3 | inactive
CCCc1nnc(NC(=O)c2cc3ccccc3oc2=O)s1 | inactive
COCc1[nH]nc2c1C(c1sccc1C)C(C#N)=C(N)O2 (configuration not stated) | inactive

Structure (SMILES) | outcome
O=C(CCC1CCCCC1)NCc1cccs1 | inactive
CCc1ccc(OCC(=O)c2c(O)c3ccccc3oc2=O)cc1 | inactive
COc1ccc(/C=C/c2nc3ccccc3c(=O)o2)cc1 | inactive
COc1cc(/C=N/Nc2cccc3cccnc23)cc(OC)c1O | inactive
Oc1cc(NCc2cccnc2)ccc1-c1nc2ccccc2o1 | inactive
C/C(O)=C\c1nc2ccccc2oc1=O | inactive
CC(=O)c1ccc(-c2nnc(CCC(=O)N(C)Cc3cccc4cnccc34)o2)s1 | inactive
c1coc(CNc2nc(N3CCCCC3)nc3ccccc23)c1 | inactive
O=[N+]([O-])c1ccc(CSc2nnc(-c3cccnc3)o2)cc1 | inactive
CC1CCN(C(=O)COC(=O)CCc2c[nH]c3ccccc23)CC1 | inactive
Cc1ccc(N=N/C(=C\O)C(=O)c2ccncc2)cc1 | inactive
CCOC(=O)Nc1cccc(OCC(=O)Nc2ccc(OC)cc2OC)c1 | inactive
O=C(Nc1ncc([N+](=O)[O-])s1)c1ccc2c(c1)OCO2 | inactive
Cc1ccc(NC(=O)COC(=O)C2=COCCO2)c([N+](=O)[O-])c1 | inactive
O=C(Nc1nccs1)c1ccc2ccccc2c1 | inactive
O=C(COC(=O)c1cc(Br)ccc1O)Nc1ccc2c(c1)OCO2 | inactive
COc1ccc(Nc2ccccc2N)cc1 | inactive
COc1ccc2nc(/N=C(\N)NC(=O)C(C)(C)C)nc(C)c2c1 | inactive
Cc1cccc(NC(=O)c2cc3ccccc3oc2=O)c1 | inactive
CCc1ccc(N2C(=O)NC(=O)/C(=C\C=C\c3ccco3)C2=O)cc1 | inactive
O=C(COc1ccc2ccccc2c1)NNC(=O)c1cccs1 | inactive
CCc1c(C)c2ccc(OCC(=O)OC)cc2oc1=O | inactive
O=C(O/N=C/c1ccc2c(c1)OCO2)c1ccc([N+](=O)[O-])cc1 | inactive
CCC(=O)Nc1ccc(C(=O)NNC(=O)c2cc([N+](=O)[O-])cc([N+](=O)[O-])c2)cc1 | inactive
c1ccc(OCc2nnc3sc(-c4cccs4)nn23)cc1 | inactive
